# Screening results (PubChem)
# BJeLR lethal: kills HRASV12-expressing BJeLR cells; AID 1554; hit rate 0.17% among 300,000; BJeLR (HRASV12) viability, CellTiter-Glo ATP luminescence, 48 h; inhibition, % (no concentration beside the values); in the data active means inhibition above about 50%; inconclusive means no clear call, values can overlap the other calls
# BoNT A protease: BoNT A light chain protease inhibition. inhibition, % at 10 µM. hit rate 0.17% among 360,000. AID 588499. multiplex microsphere protease substrate cleavage, flow cytometry; further: plate controls were buffer without enzyme for full effect and enzyme alone for no effect
# Autofluor counter: compound fluorescence in toxin protease inhibitor counterscreen; compound autofluorescence counterscreen, microsphere flow cytometry; stronger effect = higher value; fluorescence intensity (concentration not given with the values); hit rate 3.1% among 360,000; AID 624483; in the data active means fluorescence intensity above about 16000; inconclusive means no clear call, values can overlap the other calls
# Anthrax LF inh2: inhibitors of Bacillus anthracis lethal factor protease; P15917; multiplex microsphere protease cleavage assay, LF; inhibition, % at 10 µM; hit rate 0.12% among 360,000; AID 588501; further: plate controls were buffer without enzyme for full effect and enzyme alone for no effect
# BoNT-F LC inh: BoNT F light chain protease inhibition | Multiplex microsphere protease cleavage assay, flow cytometry | inhibition, % at 10 µM | hit rate 0.22% among 360,000 | AID 588497; in the data active means inhibition above about 35%, passing the limit was not always enough; inconclusive means no clear call, values can overlap the other calls; further: plate controls were buffer without enzyme for full effect and enzyme alone for no effect
# An asterisk follows results filed as active; ? = inconclusive; . = no result given. An excerpt weighted towards active compounds, which were near 3.5% of everything screened. Unless noted, no stated cut-off is given here; in the data, active means inhibition above about 30%; inconclusive means no clear call, values can overlap the other calls; inactive means below that.
SMILES,BJeLR lethal,BoNT A protease,Autofluor counter,Anthrax LF inh2,BoNT-F LC inh
COc1cccc(-c2cc(C(F)(F)F)nc(-n3cncn3)n2)c1,-6.9,?,25001*,-2.0,-2.2
CC(=O)NC(C)C12CC3CC(CC(CC(=O)O)(C3)C1)C2 (stereo not drawn),4.0,-0.2,10629,0.6,7.5
COc1ccccc1Nc1nc(N)nc(CN2CCN(c3ccccc3)CC2)n1,-0.9,2.0,21394*,-0.3,1.3
O=C(NC1CCS(=O)(=O)C1)OC1CCCCC1 (stereo not drawn),-0.6,0.7,11037,-1.0,2.9
COC(=O)Nc1ccc(S(=O)(=O)Nc2cccc3ccccc23)cc1,1.6,?,21995*,-8.9,0.0
Cc1ccc(CSc2nnc(-c3ccncc3)n2CC2CCCO2)cc1 (stereo not drawn),3.5,-0.6,3748,3.1,-7.9
COc1ccc(NC(=O)Cc2coc3cc(C)ccc23)cn1,3.1,0.5,4504,-5.0,-4.2
O=C(O)COCc1nc2ccccc2[nH]1,-4.2,-2.7,25242*,1.9,-0.7
Cn1c(=O)c2[nH]c(C3CC=CCC3)nc2n(C)c1=O (stereo not drawn),.,-0.1,3702,-3.8,2.0
CC(/C=C/c1ccco1)=N/NC(=O)Cc1cccs1,-5.4,0.9,4724,-0.8,3.0
Cc1ccc(-c2ccc(CCC(=O)O)n2CC2CCCO2)cc1 (stereo not drawn),0.6,?,22736*,1.0,-4.3
c1nc(SSc2ncnc3nc[nH]c23)c2[nH]cnc2n1,.,1.2,4463,-3.2,17.8
Nc1nnc(SCC(=O)NC23CC4CC(CC(C4)C2)C3)s1,-7.5,-1.0,21047*,-4.4,-1.4
O=C(CN1CCN(c2ccccn2)CC1)N1c2ccccc2Sc2ccc(C(F)(F)F)cc21,0.7,-3.6,17711*,-2.3,-6.8
COc1ccc(OC)c(NC(=O)CSc2nc3ccccc3c(=O)n2CCNC(C)=O)c1,-1.0,-2.9,20543*,1.3,-4.0
Cc1ccc(C(C)C)c(OCc2ccc(C(=O)N/N=C/c3cccc(O)c3O)cc2)c1,74.1*,-0.7,2048,-0.6,-15.5
Cc1ccc(Cl)c(OCCCN(C)Cc2ccccc2)c1,11.0,-1.1,3611,-5.3,-5.8
CC1(C)C(=O)OC(C(=O)c2ccccc2)C(C)(C)C1=O (stereo not drawn),-2.7,2.7,21463*,0.4,3.4
COc1ccc(S(=O)(=O)N(C)CC(=O)O)c2ccccc12,4.3,0.3,5639,3.7,3.8
CNc1nc(NC)c2cn[nH]c2n1,.,0.2,3902,4.6,-3.4
Nc1c(N(C(=O)Nc2ccc(Cl)c(Cl)c2)C2CCCC2)c(=O)[nH]c(=O)n1Cc1ccccc1,6.0,-0.3,2507,-2.2,-7.4
COc1ccc(CCN2C(=O)c3cccc4cccc(c34)C2=O)cc1OC,9.5,10.8,17334*,-16.8,10.3
CN(C)C(=O)CSc1nnc(-c2ccc(S(=O)(=O)N3CCCC3)cc2)n1C,13.2,0.1,3290,-1.7,-9.1
O=C(c1[nH]c(C(F)(F)F)nc1-c1ccccc1)N1CCN(c2cccc(C(F)(F)F)n2)CC1,.,-0.8,6024,-9.9,-2.2
COc1ccccc1OC(C)C(=O)Nc1nc(-c2ccc(S(=O)(=O)N3CCOCC3)cc2)cs1 (stereo not drawn),3.5,?,23958*,-1.5,-5.9
SMILES,BJeLR lethal,BoNT A protease,Autofluor counter,Anthrax LF inh2,BoNT-F LC inh
CSc1ccccc1NC(=O)c1ccccc1N(Cc1ccccc1)S(C)(=O)=O,.,8.9,19711*,-11.0,10.9
COc1ccc(-c2cn[nH]c2N)cc1,3.0,0.3,3390,-4.5,3.5
O=C(CN1C(=O)c2ccccc2C1=O)C(O)CN1C(=O)c2ccccc2C1=O (stereo not drawn),.,-0.4,5548,-4.1,-2.7
COc1ccc(-c2cn3ccccc3n2)cc1OC,24.4,5.9,20804*,-0.9,9.0
Cc1ccc(-n2c(SCC(=O)N3CCCc4ccccc43)nnc2-c2cccnc2)c(C)c1,-0.9,6.6,26671*,9.6,24.1
CC1=C(C(=O)N2CCOCC2)C(c2ccsc2)C2=C(CCCC2=O)N1 (stereo not drawn),0.6,1.9,22793*,-1.6,3.1
COc1cc(NC(=O)C(F)(F)F)cc(OC)c1,-0.1,-0.9,16433*,-2.9,-4.8
CCOCCCN1C(=O)CN(C2CCCCCC2)C(=O)C1c1ccc(OC)cc1 (stereo not drawn),5.0,1.0,19637*,-2.1,1.0
NC(c1csc(Nc2ccc(C(=O)NCCO)cc2)n1)C1CCCCC1 (stereo not drawn),.,-0.1,3068,-3.1,-5.1
COc1ccccc1OCC(=O)N/N=C(\C)c1ccc2ccccc2c1,.,0.0,3750,-0.6,-7.0
O=C(NCc1cn(-c2ccccc2)nc1-c1ccc(F)cc1)c1cccc([N+](=O)[O-])c1,-0.2,-0.4,2031,-2.3,-9.4
O=C(c1ccc(N2CCCCC2)c([N+](=O)[O-])c1)N(c1ccccn1)c1ccccn1,-7.7,-0.3,3626,-0.7,2.1
Cc1ccc(C(=O)c2cc([N+](=O)[O-])ccc2N2CCCCC2)c(C)c1,55.4*,3.2,2150,1.7,1.5
Cc1nnc(SCc2ccc(F)cc2)s1,-7.6,0.7,2649,-3.6,?
CC1CCC2(CC1)NC(=O)N(NC(=O)C1CCN(C(=O)c3ccc(Cl)cc3)CC1)C2=O (stereo not drawn),.,-1.1,5069,8.7,-6.4
CC1CCCCC1N1CN=C(Nc2nc3ccccc3s2)NC1 (stereo not drawn),-0.8,-2.0,23381*,-0.7,-2.9
CC(C)C(N)c1csc(NC(=O)Nc2ccc(OC(F)(F)F)cc2)n1 (stereo not drawn),.,-0.1,2831,-8.8,-12.6
COc1ccc(CCN2CC(O)=C(c3nc(C)cs3)C2=N)cc1OC,-10.9,0.2,23439*,3.2,0.3
CC(=O)c1ccc(N2C(=O)[C@@H]3C(CCC(N)=O)NC4(C(=O)Nc5c4ccc(Cl)c5C)[C@@H]3C2=O)cc1 (stereo partly drawn),-12.8,0.1,4516,-0.1,-6.7
Cc1cc2ccccc2c(=O)n1CC(=O)NCC(=O)N1CCN(c2ccccc2F)CC1,4.1,4.3,6717,8.3,11.1
Cn1c(N2CCCCC2)nc2c1c(=O)[nH]c(=O)n2C,9.0,-0.5,16214*,-5.0,-1.4
CC(C)(C)[C@@H]1C=C(C(N)=O)O[C@H](OCCCCO)C1,2.0,-0.2,4043,-1.0,-4.2
CC(C)Sc1nc2ccccc2n1CC(=O)NCc1ccc2c(c1)OCO2,19.6,?,22521*,-0.9,2.7
CCn1c(SCC(=O)Nc2cc(C)on2)nc2c1c(=O)n(C)c(=O)n2C,-0.5,?,24541*,-2.2,-2.6
CC(C)C[C@@H](CN1CCC[C@H]1CN1C(=O)C(=O)NC[C@@H]1Cc1ccccc1)N1C[C@H](Cc2ccc(O)cc2)N(CC2CCCCC2)C(=O)C1=O,.,-0.1,6075,2.0,-1.6
CCSc1nnc(-c2ccc(S(=O)(=O)NCc3cccs3)cc2)o1,.,-0.9,20964*,-1.8,-3.7
COc1ccccc1Oc1ccc2c(c1)C(=O)N(c1ccc(O)cc1)C2=O,.,-0.5,2846,2.6,-4.2
O=C(CCc1ccccc1)Nc1ccc(NS(=O)(=O)c2ccccc2)cc1,3.8,0.2,3940,-10.9,15.6
